From PubChem BioAssay
Sampled rows, rich in hits. Any-hit rate of the full collection: about 12%.
HCV inhibitor: inhibitors of hepatitis C virus infection; 340,000 compounds, 3.4% hits; Potency, µM (titrated, usually from 41.8 µM), without a hit: at the top dose activity change, negative = inhibition, usual class: inhibitors; Huh7.5.1 HCVcc-Cre infection, luciferase reporter, 44 h; AID 651820; also: % is scaled to controls: 0 for no effect and ±100 for the full control effect
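Seed cells (1,000/well) for 4 h; treat with compound and infect with HCVcc-Cre, moi about 0.5. Incubate 44 h, then detect luciferase activity.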
AMA1 RON2 block: disrupts binding of P. falciparum AMA1 to RON2; AlphaScreen AMA1-biotinylated RON2 peptide binding; Potency, µM (titrated, usually from 58.2 µM), without a hit: at the top dose activity change, negative = inhibition, usual class: inhibitors; 360,000 compounds, 0.2% hits;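 also: 0% = vehicle wells and -100% = peptide control; nearly all actives have a fitted effect of over 45% in size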
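AMA1 (3D7) with his tag at 25 nM final met compounds first, then biotinylated RON2 peptide at 25 nM; detection used donor plus acceptor beads, 10 µg/mL apiece, read by AlphaScreen after 30 min at room temperature.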
Pf growth 48h: P. falciparum growth inhibition at 48 hours (one generation). Potency, µM (series often up to 28.7 µM), for the others: top-dose activity change, negative = inhibition, usual class: inhibitors. P. falciparum luciferase growth in erythrocytes, 48 h. 310,000 compounds, 5.9% hits; also: % is scaled to controls: 0 for no effect and ±100 for the full control effect
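Luminescence readout; reporter = integrated firefly luciferase in P. falciparum. RBC culture at 2% hematocrit, 0.1% parasitemia final, 37 C/5% CO2; decreased signal taken as growth inhibition.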
Pf growth 96h: inhibits malaria parasite growth, 96 h; P. falciparum luciferase reporter growth, 96 h; Potency, µM (doses to about 28.7 µM), for inactives: at the highest dose activity change, negative = inhibition, actives largely listed as inhibitors; 320,000 compounds, 6.9% hits; AID 504834; also: % is scaled to controls: 0 for no effect and ±100 for the full control effect
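Two-generation exposure (96 h) targets delayed-death phenotype. Reporter parasites carrying integrated firefly luciferase, in red cells at 2% hematocrit and 0.05% parasitemia final, kept at 37 C, 5% CO2; luminescence loss indicates inhibition.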
SARS PLpro yeast: SARS-CoV PLP inhibition in yeast | AID 485353 | Potency, µM (series often up to 32.9 µM), inactives show at the top dose activity, positive = growth rescue, usual class: activators | 330,000 compounds, 0.19% hits | S. cerevisiae expressing SARS-CoV PLpro, growth rescue; calls by dose curve; also: 0% is about no effect; nearly all actives have a fitted effect of over 55% in size
NS1 inh: inhibitors of influenza NS1 protein function. Potency, µM (titrated, usually from 46.1 µM), inactives show at the highest dose activity, positive = more growth. 270,000 compounds, 0.4% hits. AID 2326; calls by dose curve; also: actives are rising curves; nearly all actives have a fitted effect of over 50% in size
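S. cerevisiae expressing influenza A NS1, grown in glucose, washed, then diluted 1:100 into pH 6.0 -URA galactose medium with 23 nl compound. Growth recovery read as OD600; NS1-free strain serves as control.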
Numbers without * were called inactive. Unless noted, calls follow the shape of the dose curve; as a rule, active = well fitted curve in the direction sought with a large enough effect; inconclusive = small, poorly fitted or top-dose-only effect, or another doubt; inactive = no such curve, though single readings can be large; an effect the other way counts as inactive or inconclusive. Potency is read from the fitted curve at half-maximal effect.

What do the screens show for `Cc1c(Nc2cc(Cl)c3nonc3c2[N+](=O)[O-])c(=O)n(-c2ccccc2)n1C`?
HCV inhibitor: 4µM*; AMA1 RON2 block: 1%; Pf growth 48h: -18%; Pf growth 96h: -79%; SARS PLpro yeast: 1%

How did CC1(C)Cc2ccccc2C(c2cc3ccccc3oc2=O)=N1 do in these assays?
HCV inhibitor: -11%; AMA1 RON2 block: -2%; Pf growth 48h: 8.3µM*; Pf growth 96h: inconclusive; SARS PLpro yeast: 13%; NS1 inh: 2%

What do the screens show for `CC(=O)Nc1cccc(NC(=O)C(=O)c2cn(CC(=O)N3CCCC3)c3ccccc23)c1`?
AMA1 RON2 block: -8%

Results for CC(=O)C1=C(C)NC(SCC(=O)c2ccccc2)=C(C#N)C1c1ccco1 (stereo not drawn) ?
Pf growth 48h: inconclusive; Pf growth 96h: inconclusive; SARS PLpro yeast: -2%; NS1 inh: -50%

Results for O=C(Nc1ccncc1)c1cccc(S(=O)(=O)N2CCc3ccccc32)c1 ?
HCV inhibitor: 8.9µM*; AMA1 RON2 block: -15%; Pf growth 48h: 10µM*; Pf growth 96h: inconclusive; SARS PLpro yeast: 3%

Results for CCc1ccccc1NC(=O)/C(=C/c1ccco1)c1ccccc1 ?
HCV inhibitor: inconclusive; AMA1 RON2 block: -20%; Pf growth 96h: 1.9µM*; SARS PLpro yeast: -20%; NS1 inh: -12%

How did COc1ccc(CCN(C)Cc2cccc3ccccc23)cc1OC do in these assays?
HCV inhibitor: -8%; AMA1 RON2 block: -13%; Pf growth 48h: inconclusive; Pf growth 96h: 6%; SARS PLpro yeast: 5%; NS1 inh: 7%

How did CC(C)C[C@@H](CN1CCCC1CN1C(=S)NC[C@@H]1Cc1ccc(O)cc1)N1C[C@H](Cc2ccc(O)cc2)N(CCc2ccccc2)C1=S (stereo partly drawn) do in these assays?
HCV inhibitor: -52%; AMA1 RON2 block: 8%

How did CCN(CC)S(=O)(=O)c1ccc(N2CCOCC2)c(NC(=O)c2nn(C)c(=O)c3ccccc23)c1 do in these assays?
HCV inhibitor: -22%; AMA1 RON2 block: 9%

How did CCC(CO)Oc1cc(NCc2cccc(C(F)(F)F)c2)c2ncn(C(C)C)c2c1 (stereo not drawn) do in these assays?
HCV inhibitor: inconclusive; AMA1 RON2 block: 12%; SARS PLpro yeast: 0%

What do the screens show for `COc1ccccc1CNC(=O)CCCC(=O)n1ncc2cc(C)ccc21`?
HCV inhibitor: 20%; AMA1 RON2 block: 0%; Pf growth 48h: 21%; Pf growth 96h: -4%; SARS PLpro yeast: -6%; NS1 inh: -6%

What do the screens show for `COc1ccc(C(=O)Nc2ccccc2C(=O)NCc2ccco2)cc1OC`?
HCV inhibitor: inconclusive; AMA1 RON2 block: -12%; Pf growth 96h: inconclusive; SARS PLpro yeast: 0%; NS1 inh: -51%

How did COc1ccc(C2=CN(Cc3ccccc3)CCC2=O)cc1 do in these assays?
HCV inhibitor: 12%; AMA1 RON2 block: -20%; SARS PLpro yeast: -9%

What do the screens show for `COC(=O)[C@H](CC(C)C)NC(=O)N1CCCCC1`?
HCV inhibitor: 23%; AMA1 RON2 block: -9%; Pf growth 48h: 14%; Pf growth 96h: 20%; SARS PLpro yeast: 1%; NS1 inh: 0%

Results for Cc1cccc(NC(=O)C(C)Sc2nc3nc(C)cc(C)n3n2)c1 (stereo not drawn) ?
HCV inhibitor: -2%; AMA1 RON2 block: 15%; SARS PLpro yeast: -1%

What do the screens show for `CCNC(=O)c1ccc(-n2nc(C(F)(F)F)c3c2CCCC3)cc1`?
HCV inhibitor: -27%; AMA1 RON2 block: 6%; Pf growth 48h: 15µM*; Pf growth 96h: 7.4µM*; SARS PLpro yeast: -2%; NS1 inh: -13%

Results for CC(C(=O)Nc1ccc(S(=O)(=O)N2CCOCC2)cc1)N1C(=O)C2CC=CCC2C1=O (stereo not drawn) ?
HCV inhibitor: 16%; AMA1 RON2 block: -5%; Pf growth 48h: 31%; Pf growth 96h: -11%; SARS PLpro yeast: 0%

What do the screens show for `O=C(N1CCCCC1)C12CC3CC(CC(C3)C1)C2`?
HCV inhibitor: 12%; AMA1 RON2 block: -2%; Pf growth 48h: -15%; Pf growth 96h: inconclusive; SARS PLpro yeast: -18%; NS1 inh: -3%

How did CCOc1cc(O)c(-c2[nH]ncc2-c2nc(C)cs2)cc1CC do in these assays?
HCV inhibitor: inconclusive; AMA1 RON2 block: 112%; Pf growth 48h: 15µM*; Pf growth 96h: inconclusive; SARS PLpro yeast: 0%; NS1 inh: -5%

Results for CCOCCCNC(=S)N1C2CCC1CC(NC(=O)Nc1ccc(C(=O)OCC)cc1)C2 (stereo not drawn) ?
HCV inhibitor: inconclusive; AMA1 RON2 block: -20%; Pf growth 48h: inconclusive; Pf growth 96h: inconclusive; SARS PLpro yeast: 0%; NS1 inh: 1%

How did CC(=O)Nc1ccc(-c2csc(Nc3cc(C)ccn3)n2)cc1 do in these assays?
HCV inhibitor: inconclusive; AMA1 RON2 block: -3%; Pf growth 48h: 227%; Pf growth 96h: -28%; SARS PLpro yeast: -17%

How did Cc1cc(N2CCCC2=O)cc(C)c1S(=O)(=O)NCCOc1ccc(C(C)(C)C)cc1 do in these assays?
HCV inhibitor: 11µM*; AMA1 RON2 block: -5%; Pf growth 48h: 13µM*; Pf growth 96h: inconclusive; SARS PLpro yeast: -9%; NS1 inh: 24%

Results for CCOc1ccc(CC2NCCc3cc(OCC)c(OCC)cc32)cc1OCC (stereo not drawn) ?
HCV inhibitor: 6.3µM*; AMA1 RON2 block: -20%; Pf growth 48h: 12µM*; Pf growth 96h: inconclusive; SARS PLpro yeast: 0%

How did Cc1cc(C)c(S(=O)(=O)N2CCC3(CC2)OCCN3S(=O)(=O)c2cccs2)c(C)c1 do in these assays?
HCV inhibitor: 11µM*; AMA1 RON2 block: -5%; Pf growth 48h: inconclusive; Pf growth 96h: inconclusive; SARS PLpro yeast: 1%

Results for O=C(O)C1CC=CCC1C(=O)N1CCN(c2nc(-c3ccccc3Cl)c3cc(Br)ccc3n2)CC1 (stereo not drawn) ?
HCV inhibitor: inconclusive; AMA1 RON2 block: 3%; Pf growth 48h: 12µM*; Pf growth 96h: inconclusive; SARS PLpro yeast: -3%; NS1 inh: 11%

Results for O=C(Nc1ccc(S(=O)(=O)N2CCOCC2)cc1)c1ccc(S(=O)(=O)N2CCOCC2)cc1 ?
HCV inhibitor: 9%; AMA1 RON2 block: -11%; Pf growth 48h: -4%; Pf growth 96h: 12µM*; SARS PLpro yeast: 2%; NS1 inh: 1%
